# Reference: the supplement of paper PMC13380429
# Tested on: Vero E6 infected with SARS-CoV-2
# Assay: morphology score (similarity to uninfected cells); higher = more like uninfected cells
# Conditions: 24 h
row,SMILES,morphology score
1,Cn1cnc2c1c(=O)[nH]c(=O)n2C [theobromine] (10 µM),0.00515
2,CN[C@H](C(=O)N[C@H](C(=O)N(C)[C@H](/C=C(\C)C(=O)O)C(C)C)C(C)(C)C)C(C)(C)c1ccccc1 [taltobulin] (10 µM),-0.171
3,O=C(O)c1ccc(/C=C2\SC(=S)N(c3cccc(C(F)(F)F)c3)C2=O)cc1 (10 µM),0.125
4,C/C(=C(\CCOP(=O)(O)O)SC(=O)c1ccccc1)N(C=O)Cc1cnc(C)nc1N [benfotiamine] (10 µM),-0.0264
5,CC1/C=C/C=C/C=C/C=C/C=C/C=C/C=C/C(OC2O[C@H](C)[C@@H](O)[C@H](N)[C@@H]2O)CC(O)C(C(=O)O)C(O)CC(=O)CC(O)CC(O)CC(O)CC(=O)CCCC(=O)CC(=O)OC1C(C)CC(C)C(O)CC(=O)c1ccc(N)cc1 (stereo not given in full) [candicidin] (0.833333 µM),0.198
6,O=c1ccc2ccc(OCCCCN3CCN(c4cccc5sccc45)CC3)cc2[nH]1 [brexpiprazole] (10 µM),0.0142
7,CC1=C(C)C(=O)C(C(CCCCCC(=O)O)c2ccccc2)=C(C)C1=O (stereo not given) [seratrodast] (10 µM),0.0459
8,C[C@]1(COc2ccc(N3CCC(Oc4ccc(OC(F)(F)F)cc4)CC3)cc2)Cn2cc([N+](=O)[O-])nc2O1 [delamanid] (10 µM),-0.0971
9,CC(C(=O)O)c1ccc2c(c1)[nH]c1ccc(Cl)cc12 (stereo not given) [carprofen] (10 µM),-0.0165
10,CCn1c(-c2nonc2N)nc2cnc(Oc3cccc(NC(=O)c4ccc(OCCN5CCOCC5)cc4)c3)cc21 (10 µM),0.306
11,c1ccc(Cn2c(N3CCNCC3)nc3ccccc32)cc1 [lerisetron] (10 µM),0.0474
12,C=CC[C@]1(O)CC[C@H]2[C@@H]3CCC4=CCCC[C@@H]4[C@H]3CC[C@@]21C [allylestrenol] (10 µM),0.0416
13,C[C@@]12CCc3occc3[C@H]1CC[C@@]13C[C@@H](CC[C@H]12)[C@@](O)(CO)C3 [cafestol] (10 µM),-0.0842
14,C[C@@H]1COC(Nc2ccc3ncnc(Nc4ccc(OCc5nccs5)c(Cl)c4)c3c2)=N1 (10 µM),-0.156
15,C[C@@H]1CN(CCCn2c3ccccc3c3ccccc32)C[C@H](C)N1 [rimcazole] (10 µM),0.623
16,Cc1ncc(-c2ccnc(Nc3ccc(S(C)(=O)=O)cc3)n2)n1C(C)C (0.833333 µM),-0.165
17,O=C(NCc1ccc(Oc2ccccc2)cc1)c1nc(-c2cc(Br)c(O)c(Br)c2)no1 (0.833333 µM),0.0493
18,CCC[C@@]1(CCc2ccccc2)CC(O)=C([C@H](CC)c2cccc(NS(=O)(=O)c3ccc(C(F)(F)F)cn3)c2)C(=O)O1 [tipranavir] (10 µM),0.183
19,Oc1cccc(-c2nc(N3CCOCC3)c3oc4ncccc4c3n2)c1 (10 µM),-0.0667
20,O=[N+]([O-])c1nccn1CC(O)CN1CCCCC1 (stereo not given) [pimonidazole] (10 µM),0.0622

row,SMILES,morphology score
1,NC(=S)N/N=C/c1coc2ccccc2c1=O.[Cl][Cu][Cl] (10 µM),-0.124
2,CC[C@H](C)[C@H](N)C1=N[C@H](C(=O)N[C@@H](CC(C)C)C(=O)N[C@H](CCC(=O)[O-])C(=O)N[C@H](C(=O)N[C@H]2CCCCNC(=O)[C@H](CC(N)=O)NC(=O)[C@@H](CC(=O)[O-])NC(=O)[C@H](Cc3cnc[nH]3)NC(=O)[C@@H](Cc3ccccc3)NC(=O)[C@H]([C@@H](C)CC)NC(=O)[C@@H](CCCN)NC2=O)[C@@H](C)CC)CS1.[Zn+2] [bacitracin-zinc] (10 µM),-0.0221
3,C[C@@H](Oc1cc(-n2cnc3ccc(CN4CCN(C)CC4)cc32)sc1C(N)=O)c1ccccc1C(F)(F)F (0.833333 µM),0.0643
4,C[C@@]12C[C@@]3(O)O[C@@H](O1)[C@]1(COC(=O)c4ccccc4)[C@H]3C[C@@]12O[C@@H]1O[C@H](CO)[C@@H](O)[C@H](O)[C@H]1O [paeoniflorin] (10 µM),0.192
5,Cc1cccc(/C=N/Nc2cc(N3CCOCC3)nc(OCCc3ccccn3)n2)c1 (10 µM),-0.334
6,Cn1c(C#N)ccc1-c1ccc2c(c1)C(C)(C)OC(=S)N2 [tanaproget] (10 µM),0.0429
7,NC(=O)N/N=C/c1ccc(Oc2ccc(F)cc2)cc1 (10 µM),-0.137
8,COc1cc(-c2cc(-c3cccc(O)c3)cnc2N)cc(OC)c1OC (10 µM),0.51
9,O=C1c2c(O)ccc(O)c2C(=O)c2c(NCCNCCO)ccc(NCCNCCO)c21 [mitoxantrone] (0.833333 µM),-0.00869
10,CC(C)=CCC/C(C)=C/CC/C(C)=C/C=C/C(C)=C/C(=O)O [peretinoin] (10 µM),-0.00242
11,COC(=O)N[C@H](C(=O)N1CCC[C@H]1C(=O)Nc1ccc([C@@H]2CC[C@@H](c3ccc(NC(=O)[C@@H]4CCCN4C(=O)[C@@H](NC(=O)OC)C(C)C)cc3)N2c2ccc(C(C)(C)C)cc2)cc1)C(C)C [ombitasvir] (10 µM),0.125
12,O=C(O[C@@H]1Cc2c(O)cc(O)cc2O[C@@H]1c1cc(O)c(O)c(O)c1)c1cc(O)c(O)c(O)c1 [epigallocatechin-gallate-(-)] (10 µM),0.156
13,CN(C)c1ccc2c(c1)Sc1cc(N(C)C)ccc1N2 [leucomethylene-blue] (0.833333 µM),0.0825
14,COc1cc(Br)c(Nc2nc(-c3c(C)nc4ncccn34)cs2)c(Br)c1 (10 µM),-0.31
15,CCCCCCCCOc1ccccc1C(=O)Nc1ccc(C(=O)OCC[N+](C)(CC)CC)cc1 [otilonium] (10 µM),0.299
16,CCCCCS(=O)(=O)CCCCCCCCCCn1c(-c2ccc(O)cc2)c(C)c2cc(O)ccc21 (0.833333 µM),0.00616
17,Cc1cn2c(N)c(Cl)cc(C(=O)NCC3CCN(CC(C)C)CC3)c2n1 (10 µM),0.221
18,FC(F)(F)c1ccc(CNc2ccc(Cc3c[nH]c4ncc(Cl)cc34)cn2)cn1 [pexidartinib] (10 µM),0.473
19,C=CCNC(=O)c1cc([N+](=O)[O-])cc2c(=O)[nH]c(Nc3ccc(Cl)c(Cl)c3)nc12 (10 µM),-0.137
20,OC[C@H]1NCC[C@@H](O)[C@@H]1O [fagomine] (10 µM),-0.0114
